# This is one part of a sample in which the strongest signals are shown more often than they occur.
# Assays:
# Assay in all cases: glycan array binding signal (z-score within array); higher = stronger binding
# Conditions in all cases: glycan notation: IUPAC condensed, linker removed
# [1] = target: Fuc(a1-2)Gal(b1-3)GalNAc(b1-4)[Neu5Ac(a2-3)]Gal(b1-4)Glc
# How it was run: (§1)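 Glycan array data were curated from 3228 arrays in the Consortium for Functional Glycomics database and kept only where the protein sequence was available. Glycan names were converted to IUPAC-condensed notation, and columns mapping to the same glycan were averaged. The binding signal is a within-array Z-score, averaged across arrays of the same protein sequence at different concentrations or buffers and across linkers. Negative Z-scores can be read as non-binding.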
# Fuc(a1-2)Gal(b1-3)GlcNAc = target: Fuc(a1-2)Gal(b1-3)GlcNAc
# How it was run: as §1
# [2] = target: Fuc(a1-2)Gal(b1-3)GlcNAc(b1-2)Man(a1-3)[Fuc(a1-2)Gal(b1-3)GlcNAc(b1-2)Man(a1-6)]Man(b1-4)GlcNAc(b1-4)GlcNAc
# How it was run: as §1
# [3] = target: Fuc(a1-2)Gal(b1-3)[Fuc(a1-4)]GlcNAc(b1-3)[Fuc(a1-3)[Gal(b1-4)]GlcNAc(b1-6)]Gal(b1-4)Glc
# How it was run: as §1
# [4] = target: Fuc(a1-2)[Gal(a1-3)]Gal(b1-3)GlcNAc
# How it was run: as §1
# [5] = target: Fuc(a1-2)[Gal(a1-3)]Gal(b1-4)GlcNAc(b1-2)Man(a1-3)[Fuc(a1-2)[Gal(a1-3)]Gal(b1-4)GlcNAc(b1-2)Man(a1-6)]Man(b1-4)GlcNAc(b1-4)GlcNAc
# How it was run: as §1
# [6] = target: Fuc(a1-2)[GalNAc(a1-3)]Gal(b1-4)GlcNAc(b1-2)Man
# How it was run: as §1
# Fuc(b1-3)GlcNAc = target: Fuc(b1-3)GlcNAc
# How it was run: as §1
# Gal(b1-3)Gal = target: Gal(b1-3)Gal
# How it was run: as §1
# [7] = target: Gal(b1-3)[Fuc(a1-4)]GlcNAc(b1-2)Man(a1-3)[Gal(b1-3)[Fuc(a1-4)]GlcNAc(b1-2)Man(a1-6)]Man(b1-4)GlcNAc(b1-4)[Fuc(a1-6)]GlcNAc
# How it was run: as §1
# Gal(b1-4)Gal = target: Gal(b1-4)Gal
# How it was run: as §1
# Gal(b1-4)Glc6S = target: Gal(b1-4)Glc6S
# How it was run: as §1
# Gal(b1-4)GlcNAc = target: Gal(b1-4)GlcNAc
# How it was run: as §1
# [8] = target: Gal(b1-4)GlcNAc(b1-2)Man(a1-6)[Man(a1-3)]Man(b1-4)GlcNAc(b1-4)GlcNAc
# How it was run: as §1
# [9] = target: Gal(b1-4)GlcNAc(b1-2)[Gal(b1-4)GlcNAc(b1-6)]Man(a1-6)[Gal(b1-4)GlcNAc(b1-2)Man(a1-3)]Man(b1-4)GlcNAc(b1-4)[Fuc(a1-6)]GlcNAc
# How it was run: as §1
# [10] = target: Gal(b1-4)GlcNAc(b1-3)Gal(b1-4)GlcNAc(b1-3)GalNAc
# How it was run: as §1
# Gal6P(b1-4)GlcNAc = target: Gal6P(b1-4)GlcNAc
# How it was run: as §1
# Gal6S(b1-4)Glc6S = target: Gal6S(b1-4)Glc6S
# How it was run: as §1
# [11] = target: GalNAc(b1-3)Gal(a1-4)Gal(b1-4)GlcNAc
# How it was run: as §1
# GlcA(b1-6)Gal = target: GlcA(b1-6)Gal
# How it was run: as §1
# [12] = target: GlcNAc(a1-4)Gal(b1-4)GlcNAc(b1-3)Gal(b1-4)[Fuc(a1-3)]GlcNAc(b1-3)Gal(b1-4)[Fuc(a1-3)]GlcNAc
# How it was run: as §1
# [13] = target: GlcNAc(b1-2)[GlcNAc(b1-4)]Man(a1-3)[GlcNAc(b1-2)Man(a1-6)]Man(b1-4)GlcNAc(b1-4)GlcNAc
# How it was run: as §1
# [14] = target: GlcNAc(b1-2)[GlcNAc(b1-4)]Man(a1-3)[GlcNAc(b1-4)][GlcNAc(b1-2)[GlcNAc(b1-6)]Man(a1-6)]Man(b1-4)GlcNAc(b1-4)GlcNAc
# How it was run: as §1
# [15] = target: GlcNAc(b1-4)GlcNAc(b1-4)GlcNAc
# How it was run: as §1
# [16] = target: GlcNAc(b1-4)GlcNAc(b1-4)GlcNAc(b1-4)GlcNAc(b1-4)GlcNAc(b1-4)GlcNAc
# How it was run: as §1
# [17] = target: Man(a1-2)Man(a1-2)Man(a1-3)Man
# How it was run: as §1
# [18] = target: Man(a1-2)Man(a1-2)Man(a1-6)[Man(a1-3)]Man
# How it was run: as §1
# Man(a1-2)Man(a1-3)Man = target: Man(a1-2)Man(a1-3)Man
# How it was run: as §1
# [19] = target: Man(a1-2)Man(a1-3)[Man(a1-2)Man(a1-6)]Man
# How it was run: as §1
# [20] = target: Man(a1-2)Man(a1-3)[Man(a1-2)Man(a1-6)]Man(a1-6)[Man(a1-2)Man(a1-2)Man(a1-3)]Man
# How it was run: as §1
# [21] = target: Man(a1-2)Man(a1-3)[Man(a1-2)Man(a1-6)]Man(a1-6)[Man(a1-2)Man(a1-2)Man(a1-3)]Man(b1-4)GlcNAc(b1-4)GlcNAc
# How it was run: as §1
# [22] = target: Man(a1-2)Man(a1-3)[Man(a1-6)]Man(a1-6)[Man(a1-2)Man(a1-3)]Man(b1-4)GlcNAc(b1-4)GlcNAc
# How it was run: as §1
# [23] = target: Man(a1-2)Man(a1-6)[Man(a1-3)]Man(a1-6)[Man(a1-2)Man(a1-2)Man(a1-3)]Man
# How it was run: as §1
# [24] = target: Man(a1-2)Man(a1-6)[Man(a1-3)]Man(a1-6)[Man(a1-2)Man(a1-2)Man(a1-3)]Man(b1-4)GlcNAc(b1-4)GlcNAc
# How it was run: as §1
# [25] = target: Man(a1-3)[Man(a1-6)]Man(a1-6)[Man(a1-2)Man(a1-3)]Man(b1-4)GlcNAc(b1-4)GlcNAc
# How it was run: as §1
# [26] = target: Neu5Ac(a2-6)Gal(b1-4)GlcNAc(b1-2)Man(a1-3)[Gal(b1-4)GlcNAc(b1-2)Man(a1-6)]Man(b1-4)GlcNAc(b1-4)GlcNAc
# How it was run: as §1
# [27] = target: Neu5Ac(a2-6)Gal(b1-4)GlcNAc(b1-2)Man(a1-6)[Man(a1-3)]Man(b1-4)GlcNAc(b1-4)GlcNAc
# How it was run: as §1
# [28] = target: Neu5Ac(a2-6)Gal(b1-4)GlcNAc(b1-3)Gal(b1-3)GlcNAc
# How it was run: as §1
# [29] = target: Neu5Ac(a2-6)Gal(b1-4)GlcNAc(b1-6)[Gal(b1-3)]GalNAc
# How it was run: as §1
# [30] = target: Neu5Ac(a2-6)Gal(b1-4)GlcNAc6S
# How it was run: as §1
# Neu5Ac(a2-6)GalNAc = target: Neu5Ac(a2-6)GalNAc
# How it was run: as §1
# [31] = target: Neu5Ac(a2-6)GlcNAc(b1-4)GlcNAc
# How it was run: as §1
# Neu5Gc(a2-3)Gal(b1-4)Glc = target: Neu5Gc(a2-3)Gal(b1-4)Glc
# How it was run: as §1
binder,measurement,setting,value
Microvirin-2 (Microcystis aeruginosa) (protein) MPNFSHTCSSINYDPDSTILSAECQARDGEWLPTELRLSDHIGNIDGELQFGDQNFQETCQDCHLEFGDGEQSVWLVCTCQTMDGEWKSTQILLDSQIDNNDSQLEIGGSMPNFSHTCSSINYDPDSTILSAECQARDGEWLPTELRLSDHIGNIDGELQFGDQNFQETCQDCHLEFGDGEQSVWLVCTCQTMDGEWKSTQILLDSQIDNNDSQLEIG,glycan array binding signal (z-score),[1],-0.133
same,glycan array binding signal (z-score),Fuc(a1-2)Gal(b1-3)GlcNAc,-0.139
same,glycan array binding signal (z-score),[2],0.021
same,glycan array binding signal (z-score),[3],-0.137
same,glycan array binding signal (z-score),[4],-0.138
same,glycan array binding signal (z-score),[5],-0.113
same,glycan array binding signal (z-score),[6],-0.138
same,glycan array binding signal (z-score),Fuc(b1-3)GlcNAc,-0.137
same,glycan array binding signal (z-score),Gal(b1-3)Gal,-0.144
same,glycan array binding signal (z-score),[7],0.648
same,glycan array binding signal (z-score),Gal(b1-4)Gal,-0.143
same,glycan array binding signal (z-score),Gal(b1-4)Glc6S,-0.134
same,glycan array binding signal (z-score),Gal(b1-4)GlcNAc,-0.131
same,glycan array binding signal (z-score),[8],-0.141
same,glycan array binding signal (z-score),[9],-0.131
same,glycan array binding signal (z-score),[10],0.024
same,glycan array binding signal (z-score),Gal6P(b1-4)GlcNAc,-0.134
same,glycan array binding signal (z-score),Gal6S(b1-4)Glc6S,-0.128
same,glycan array binding signal (z-score),[11],-0.131
same,glycan array binding signal (z-score),GlcA(b1-6)Gal,-0.139
same,glycan array binding signal (z-score),[12],-0.031
same,glycan array binding signal (z-score),[13],-0.139
same,glycan array binding signal (z-score),[14],-0.141
same,glycan array binding signal (z-score),[15],-0.14
same,glycan array binding signal (z-score),[16],-0.135
same,glycan array binding signal (z-score),[17],5.28
same,glycan array binding signal (z-score),[18],9.44
same,glycan array binding signal (z-score),Man(a1-2)Man(a1-3)Man,4.43
same,glycan array binding signal (z-score),[19],7.03
same,glycan array binding signal (z-score),[20],6.69
same,glycan array binding signal (z-score),[21],3.1
same,glycan array binding signal (z-score),[22],5.79
same,glycan array binding signal (z-score),[23],6.04
same,glycan array binding signal (z-score),[24],13.3
same,glycan array binding signal (z-score),[25],7.25
same,glycan array binding signal (z-score),[26],-0.142
same,glycan array binding signal (z-score),[27],-0.143
same,glycan array binding signal (z-score),[28],-0.123
same,glycan array binding signal (z-score),[29],-0.107
same,glycan array binding signal (z-score),[30],-0.142
same,glycan array binding signal (z-score),Neu5Ac(a2-6)GalNAc,-0.133
same,glycan array binding signal (z-score),[31],-0.135
same,glycan array binding signal (z-score),Neu5Gc(a2-3)Gal(b1-4)Glc,-0.12

# Reference: the supplement of paper PMC8728848
